# High-throughput results deposited in PubChem BioAssay by Broad Institute.
# An excerpt weighted towards active compounds, which were near 1.8% of everything screened.
# LGR2 antag: inhibitors of bursicon-induced Drosophila LGR2 receptor cAMP signaling; inhibition, % at 9.99 µM; hit rate 0.35% among 380,000; HEK293 LGR2, CRE-luciferase, bursicon-stimulated, 4 h;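 active = drop in luminescence signal, shown as inhibition above about 50% in the replicate tests, limit read from the data, passing the limit was not always enough; inconclusive = probably only some replicates passing the limit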;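 also: agonist challenge used bursicon conditioned medium at about half maximal strength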
# CFTR F508del cor: correctors of CFTR F508del function in bronchial epithelial cells | CFBE cells, YFP halide quenching; stimulated with forskolin plus potentiator P3; % fluorescence drop versus neutral controls | activity (quench increase), % at 7.58 µM | hit rate 0.36% among 350,000 | AID 720511;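 active = mean added fluorescence quench of at least 8% versus neutral control, with both replicates also reaching 8%; inconclusive = only one of the mean or replicate conditions met; inactive = mean below 8% and not both replicates reaching 8%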;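 also: cells transiently co-express mutant CFTR-F508del with the halide-sensitive YFP; corrector assay measuring rescue of mutant channel to the surface after 24 h compound exposure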
# EWS-Fli block: blocks EWS/Fli oncoprotein-driven transcription; AID 651661; inhibition, % at 12.6 µM; A673 NR0B1-luciferase reporter, viability-normalised; hit rate 0.67% among 350,000;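 active = mean inhibition of at least 50% after viability correction, with every replicate also passing that limit; inconclusive = mean reaches 50% but only one of two replicates passes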;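 also: firefly luciferase signal divided by Alamar Blue viability fluorescence both relative to DMSO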
# GSIS activator: GLuc luminescence reporter in INS-1E cells, primary screen for activators of glucose-dependent secretion of insulin; INS-1E GLuc reporter insulin secretion, 2-3 h; hit rate 0.61% among 370,000; activation, % at 16.6 µM; AID 743287;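 active = lowest replicate activation of at least 40%, so every replicate reaches that level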;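 also: 0% = median of neutral control wells and 100% = median of IBMX positive control wells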
# RAD54 inh: RAD54 (human) branch migration inhibition; Q92698; RAD54 Holliday junction branch migration, FAM/BHQ fluorescence; inhibition, % at 10.4 µM; hit rate 0.14% among 360,000; AID 602329;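 active = mean normalized replicate activity at least 40 and at least half of replicates scoring 40 or more; inconclusive = only one of the two criteria met; inactive = mean below 40 and under half of replicates reaching 40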;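 also: 0% = median of neutral control wells and 100% = median of positive control wells; inhibitors cause a drop in the FAM fluorescence signal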
# Target sequence (Q92698 whole entry, looked up): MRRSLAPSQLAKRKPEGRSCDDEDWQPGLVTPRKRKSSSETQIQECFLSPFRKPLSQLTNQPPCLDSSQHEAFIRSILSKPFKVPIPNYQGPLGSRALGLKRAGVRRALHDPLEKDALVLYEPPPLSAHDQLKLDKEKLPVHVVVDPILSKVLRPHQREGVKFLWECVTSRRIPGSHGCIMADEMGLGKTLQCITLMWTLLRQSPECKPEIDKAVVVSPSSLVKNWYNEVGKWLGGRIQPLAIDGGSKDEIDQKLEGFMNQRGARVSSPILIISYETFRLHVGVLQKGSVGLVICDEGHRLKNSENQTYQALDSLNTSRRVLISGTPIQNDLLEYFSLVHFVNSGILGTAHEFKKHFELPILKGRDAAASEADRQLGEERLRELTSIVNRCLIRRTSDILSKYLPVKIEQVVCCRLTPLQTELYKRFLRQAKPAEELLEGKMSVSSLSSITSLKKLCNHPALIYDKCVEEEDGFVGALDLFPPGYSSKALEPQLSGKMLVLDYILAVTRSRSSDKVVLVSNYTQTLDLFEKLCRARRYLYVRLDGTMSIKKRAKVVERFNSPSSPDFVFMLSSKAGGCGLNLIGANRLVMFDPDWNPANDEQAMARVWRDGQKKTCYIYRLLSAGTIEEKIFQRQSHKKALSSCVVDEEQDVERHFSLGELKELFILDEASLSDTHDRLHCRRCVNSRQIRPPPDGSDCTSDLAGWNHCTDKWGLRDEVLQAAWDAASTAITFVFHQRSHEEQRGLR
# RAD52 anneal inh: blocks human RAD52 DNA annealing | recombinant RAD52 DNA annealing, FRET fluorescence | inhibition, % at 18.7 µM | hit rate 0.46% among 360,000;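 active = every replicate showing at least 50% inhibition; inconclusive = mean inhibition at least 50% but not in every replicate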
# DNA binder FP: counter-screen for RAD52 inhibitors: DNA binding compounds; hit rate 8% among 1,000; Salmon sperm DNA/acridine orange FP displacement; AC50, µM; shares compounds with RAD52 anneal inh;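 active = fitted half-maximal concentration for signal loss at or below twice the highest dose tested, in every separate run, actives reach about 64 µM in these data; inconclusive = runs disagree, or flat partial signal loss, or poor fit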
# The depositor's hits bear a star; i = inactive; ? = inconclusive; · = not tested or not shown.
SMILES,LGR2 antag,CFTR F508del cor,EWS-Fli block,GSIS activator,RAD54 inh,RAD52 anneal inh,DNA binder FP
COc1cccc(NC(=O)c2nc(SC)ncc2Cl)c1,-1.8,4.3,-11.4,12.3,-4.7,-2.8,·
Cc1ccc(-c2ccc(SCC(=O)Nc3cc(C)on3)nn2)cc1,-25.9,-1.5,-3.2,-4.4,·,-4.6,·
O=C1c2cccc(NCCNCCO)c2C(=O)c2cccc(NCCNCCO)c21,91.8*,5.3,58.8*,5.8,·,63.2*,4.04µM*
COc1ccc(-c2cc3nc(NCCCN(C)C)n(C)c(=O)c3s2)c(C)c1,-1.6,1.6,11.4,31.7,33.4,55.3*,i
COc1ccccc1NC(=O)N1CC[C@@H]2[C@H]1c1cc(-c3ccc(F)cc3)ccc1N(C)[C@H]2CO,-8.7,-0.8,4.7,10.0,8.3,30.4,·
N#C[C@H]1[C@@H](c2ccccc2C2=CCCCC2)[C@H](CO)N1S(=O)(=O)c1ccccc1,3.9,2.3,6.5,-13.2,·,-7.9,·
CCCSc1nc(O)c(C2OC(=O)c3c2ccc(OC)c3OC)c(=O)n1-c1ccccc1 (stereo not drawn),·,·,·,·,-4.4,·,·
C[C@H](c1ccccc1)N1C[C@@H](COCc2ccccc2)Oc2cc(N3CC[C@H](N(C)C)C3)ccc2S1(=O)=O,9.5,4.0,7.1,-26.3,·,50.7*,i
NC1(C#Cc2ccc3c(=O)c4ccccc4sc3c2)CCCCC1,·,0.5,5.0,·,-10.8,-19.7,·
C[C@H]1CN([C@@H](C)CO)C(=O)CCCn2cc(nn2)CO[C@@H]1CN(C)Cc1cccc2c1OCCCO2,5.4,1.8,-3.8,4.5,5.3,-9.8,·
CCCCc1c(-c2cccc(Cl)c2)ncn1CCc1ccccc1OC,32.2,1.7,24.8,40.8,·,29.2,·
CCOc1ccc(S(=O)(=O)Nc2ccc(C(=O)NNC(=O)c3ccncc3)cc2)cc1,-3.1,0.3,-3.4,-0.6,·,-8.1,·
CN(CC(=O)Nc1ccccc1C(F)(F)F)C(=O)c1cc(-c2cccs2)nn1-c1ccccc1,12.6,-3.2,1.0,-15.0,·,-16.2,·
Cc1nnc(Oc2ccc([N+](=O)[O-])cc2)c2ccccc12,-1.0,-3.2,-73.2,-5.2,-12.4,-11.4,·
Cc1ccccc1S(=O)(=O)N1C[C@@H]2N[C@H](C1)C2c1ccc(-c2ccc(C(=O)N(C)C)cc2)cc1 (stereo partly drawn),13.4,0.0,3.8,9.2,·,38.9,·
CCOc1cccc2sc(N(CCCN(C)C)C(=O)c3ccc(S(=O)(=O)N(CC)Cc4ccccc4)cc3)nc12,14.1,-1.4,13.6,-45.2,-3.7,65.0*,i
O=C(c1ccc([N+](=O)[O-])o1)N1CCc2ccccc21,-22.7,1.0,7.6,4.3,-2.1,-7.5,·
CCCCNC(=S)Nc1ccc2nc(N3CCN(CC)CC3)cc(C)c2c1,13.7,2.0,9.3,-3.8,30.4,56.8*,i
Cc1nc(NCc2cccnc2)c2c3c(sc2n1)CC(C)CC3 (stereo not drawn),-20.9,-1.6,-0.6,·,·,-8.0,·
CN(C)CCCn1c(SCC(=O)N2c3ccccc3Sc3ccccc32)nc2ccccc2c1=O,-9.8,·,54.5*,-10.8,5.7,69.0*,i
CN(c1ccccc1)S(=O)(=O)c1ccc(NC(=O)c2ccccc2)cc1,-9.7,·,·,-25.8,·,·,·
Cn1c(SCC(=O)N2c3ccccc3Sc3ccccc32)nc2ccccc21,18.5,·,9.2,5.3,·,-1.3,·
COc1ccc(-c2csc(N(CCCN(C)C)C(=O)c3ccccc3C)n2)cc1,9.9,-7.1,25.7,-13.9,10.6,48.3,·
NCCOc1ccccc1OCCN,-6.0,-1.6,3.8,-5.4,2.9,58.3*,i
C[C@@H]1NC(=O)[C@H](CCCN=C(N)N)NC(=O)c2cc([N+](=O)[O-])cc(I)c2NCCC[C@@H](C(N)=O)NC1=O,-12.2,1.5,-1.6,12.0,16.6,86.2*,i
SMILES,LGR2 antag,CFTR F508del cor,EWS-Fli block,GSIS activator,RAD54 inh,RAD52 anneal inh,DNA binder FP
Cc1cccc2sc(N(CCCN(C)C)C(=O)c3ccco3)nc12,-17.2,0.0,7.9,20.6,20.2,19.6,·
Cc1cccc2sc(N(CCCN(C)C)C(=O)c3ccc(Cl)s3)nc12,20.4,0.2,-0.4,-21.3,9.7,56.5*,i
CCN(CC)CCNc1ncnc2c1sc1nc(N3CCOCC3)c3c(c12)CCCC3,23.4,-1.9,15.3,-13.4,·,66.3*,65.1µM*
Oc1ccc2sc(-c3ccccc3O)c(-c3ccc(OCCN4CCCCC4)cc3)c2c1,-6.3,-2.0,22.6,13.5,·,68.4*,i
Cc1cc(N/N=C/c2ccc(O)cc2)c2cccc(C)c2n1,-2.9,-13.1,48.3,15.7,118.3*,77.5*,52.1µM*
COc1cc2nc(N(CCCN(C)C)C(=O)c3ccc(C(=O)c4ccccc4)cc3)sc2cc1OC,0.6,-1.2,12.1,-31.7,30.1,71.6*,i
O=C(NC1CCCCC1)C1c2ccccc2OCC(=O)N1Cc1ccccn1 (stereo not drawn),-1.5,0.6,2.3,-4.9,·,-28.8,·
C[C@]12CC[C@@H]3c4ccc(O[C@@H]5O[C@H](C(=O)O)[C@@H](O)[C@H](O)[C@H]5O)cc4CC[C@H]3[C@@H]1C[C@@H](O)[C@@H]2O,-12.8,-3.2,-9.3,1.1,3.7,4.8,·
O=C(NC1CCCCC1)N1CC(=O)N2[C@@H](CO)[C@H](c3ccc(-c4cccnc4)cc3)[C@@H]2C1,10.3,-3.3,17.6,11.0,·,-11.3,·
COc1cc(CNC(C)(C)CO)cc(Br)c1OCc1ccc(Cl)cc1Cl,43.9,·,12.8,176.1*,·,55.5*,i
CC(=O)Nc1c(Cl)c(Cl)c2c(c1Cl)Cc1cc(Cl)ccc1-2,11.4,1.0,19.0,21.8,·,-13.7,·
CCOC(=O)Cc1csc(SCC(=O)/C(C#N)=C(\C)N)n1,·,·,·,·,-6.6,·,·
COc1ccc(N/C=C\C(=O)c2ccc(C)cc2)cc1OC,-199.2,1.7,-106.2,5.8,·,-58.2,·
Cc1ccc2c(c1)COc1c3ccc(C(=O)N4CCOCC4)cc3nn1-2,-67.2,3.0,-141.4,21.7,16.4,-2.5,·
CCOc1cc(C(=O)NCC(C)(C)CNC(=O)c2cc(OCC)c(OCC)c(OCC)c2)cc(OCC)c1OCC,9.0,·,7.8,-6.6,15.2,5.7,·
Cc1nc(Nc2nc(CSc3ccc(Cl)cc3)cc(=O)[nH]2)nc2ccccc12,-4.7,·,·,-4.7,·,·,·
